Measurements published in ChEMBL document CHEMBL3988442, “University of Dundee, Small-Polar-MMV Screening Library” (2021).
The campaign covered roughly 38,000 compounds. About 1,200 (3.2%) showed an effect of 50% or more. The median lay at about -58%. The sample as a whole holds a higher share of strong results than the screen did.

System: Plasmodium falciparum
Experiment: Calibr Malaria Delayed Death Assay SOP
Format: functional, organism-based
Parameters: scale not given: in the data most compounds retested in dose-response had high values
Conditions: concentration 4.99e-06 (unit not given; other assays of the set use mol/L)

First: CC(C)N(CC1CCCN(Cc2ccon2)C1)C(=O)OC(C)(C)C (stereo not drawn)
Second: Cc1noc(C)c1CN1CCCC(CN(C(=O)OC(C)(C)C)C(C)C)C1 (stereo not drawn)
The “Percent Effect” value of the first is lower: -9.372% for the first, 52.41% for the second.

Compared with `CC(C)N(CC1CCCN(CC(N)=O)C1)C(=O)OC(C)(C)C` (stereo not drawn), `CC(C)(C)c1ccc(C(=O)C2CCCN(C(=O)CNS(C)(=O)=O)C2)cc1` (stereo not drawn) is lower in “Percent Effect” value: -15.39% for the first, -75.07% for the second.

Going from `NC(=O)C(CNC(=O)Cc1ccsc1)Cc1ccc(F)cc1` (stereo not drawn) to `COc1ccccc1OC1CN(C(=O)C(c2ccc(F)cc2)N(C)C)C1` (stereo not drawn), the “Percent Effect” value rises from -150.5% to 0.4692%.

Going from `COc1cc(C2CC(=O)Nc3c2nc2n3CCCC2)ccc1O` (stereo not drawn) to `COc1cccc(CN2CCCC2c2c(C)nn(C)c2C)c1` (stereo not drawn), the “Percent Effect” value rises from -30.17% to 21.41%.

Compared with `COCCN(Cc1nc2c(cnn2C)c(=O)[nH]1)C(C)c1ccccc1` (stereo not drawn), `Cc1nc(CN2CCCC2Cn2ccnc2C(C)C)nc2ccccc12` (stereo not drawn) is higher in “Percent Effect” value: -89.75% for the first, 77.09% for the second.

Compared with `Cc1ccc(N2CCc3ncnc(N(C)C)c3CC2)nn1`, `CCc1c(C)sc2ncnc(N3C[C@H](O)[C@@H](N4CCCC4)C3)c12` is higher in “Percent Effect” value: -119.5% for the first, 60.55% for the second.

Compared with `COCC(=O)NC1CC2(CCN(CCF)CC2)Oc2ccccc21.O=C(O)C(F)(F)F` (stereo not drawn), `CS(=O)(=O)NC1CC2(CCN(CCF)CC2)Oc2ccccc21.O=C(O)C(F)(F)F` (stereo not drawn) is higher in “Percent Effect” value: -129.2% for the first, -76.24% for the second.

Compared with `CC(C)N1CCC2(CC1)CC(NCc1ccccn1)c1ccccc1O2.O=C(O)C(F)(F)F.O=C(O)C(F)(F)F.O=C(O)C(F)(F)F` (stereo not drawn), `O=C(O)C(F)(F)F.O=C(O)C(F)(F)F.O=C(O)C(F)(F)F.OCCN1CCC2(CC1)CC(NCc1ccccn1)c1ccccc1O2` (stereo not drawn) is higher in “Percent Effect” value: 70.65% for the first, 70.8% for the second.

Compared with `CC(C)N1CCC2(CC1)CC(NS(C)(=O)=O)c1ccccc1O2.O=C(O)C(F)(F)F` (stereo not drawn), `CC(C)CN1CCC2(CC1)CC(NS(C)(=O)=O)c1ccccc1O2.O=C(O)C(F)(F)F` (stereo not drawn) is lower in “Percent Effect” value: -16.02% for the first, -52.98% for the second.

Compared with `CN(C)c1no[n+]([O-])c1-c1ccccc1`, `CS(=O)(=O)CCOc1nc(-c2ccccc2Cl)no1` is higher in “Percent Effect” value: -137.1% for the first, -35.46% for the second.

Compared with `COCc1nn(C(C)C)c2c1CCN(Cc1ccc(C)o1)C2.O=C(O)C(F)(F)F`, `COc1ccc(C(=O)Nc2ccc3ncn(C(C)C)c(=O)c3c2)cc1` is higher in “Percent Effect” value: -30.71% for the first, 33.29% for the second.

First: Cc1nc[nH]c1-c1nccn1CCN1CCCOC1=O
Second: CC(c1nc(C2CC2)no1)N1CCN(CCN2CCCC2=O)CC1 (stereo not drawn)
The “Percent Effect” value of the first is lower: -113% for the first, -34.43% for the second.

Going from `O=C(c1cc(Cl)c2c(c1)OCO2)N1CCN(c2cnccn2)CC1` to `CC(=O)N1CCN(c2cc(N3CCOCC3)cnn2)CC1`, the “Percent Effect” value rises from -89.48% to -46.73%.

Going from `Cn1c(CN2CCCC(N3CCCCCC3)C2)cc(=O)n(C)c1=O` (stereo not drawn) to `Cn1c(CN2CCCCC2)cc(=O)c(O)c1CN1CCCCC1`, the “Percent Effect” value rises from -10.45% to 81.24%.

Compared with `Cn1c(CN2CCOCC2)cc(=O)c(O)c1CN1CCCC1`, `Cn1c(CN2CCOCC2)cc(=O)c(O)c1CN1CCCCC1` is lower in “Percent Effect” value: -211.8% for the first, -218.7% for the second.

Compared with `Cn1c(CN2CCOCC2)cc(=O)c(O)c1CN1CCOCC1`, `Cn1c(CN2CCCCCC2)cc(=O)c(O)c1CN1CCCC1` is higher in “Percent Effect” value: -232.2% for the first, 59.19% for the second.

Compared with `O=C(O)CC1COCCN1Cc1ccccc1-c1ccccc1` (stereo not drawn), `c1ccc(Cc2noc(CN3CCCCC3Cn3cccn3)n2)cc1` (stereo not drawn) is higher in “Percent Effect” value: -118% for the first, -99.91% for the second.

Compared with `O=C(N1CCCC(n2cncn2)C1)C1(c2ccc(Cl)cc2)CCC1` (stereo not drawn), `O=C(CCc1ccccn1)N1CCCC(N2CCNC2=O)C1` (stereo not drawn) is lower in “Percent Effect” value: -26.48% for the first, -153% for the second.

Going from `CCCN(C(=O)c1cccnc1)c1nc2c(s1)CCc1c-2cnn1C` to `CN(Cc1cc(Br)cn1C)C(=O)c1cccnc1`, the “Percent Effect” value falls from 81.54% to -12.65%.

Going from `CCN(CCN1CCOCC1)C(=O)c1cccnc1` to `CCc1c(C)sc2ncnc(N3CC[C@@H](N4CCOCC4)[C@H](O)C3)c12`, the “Percent Effect” value rises from -63.54% to -5.608%.

Compared with `O=C(c1ccccc1)N1CC[C@H]2C[C@H](c3nnc(C4CC4)o3)O[C@@H]2C1`, `O=C(NCc1nnnn1-c1ccccc1)c1ccc(C2CCCO2)s1` (stereo not drawn) is lower in “Percent Effect” value: -87.6% for the first, -146% for the second.

Compared with `CCc1c(C)sc2ncnc(N3CCN(C4CCOCC4)CC3)c12`, `CCc1c(C)sc2ncnc(N3CC[C@@H](N4CCC(O)CC4)[C@H](O)C3)c12` is higher in “Percent Effect” value: 31.3% for the first, 74.53% for the second.

First: CCc1nc(CC2CN(c3ncnc4sc(C)c(C)c34)CCO2)no1 (stereo not drawn)
Second: Cc1sc2ncnc(N3CCCC3Cn3cccn3)c2c1C (stereo not drawn)
The “Percent Effect” value of the first is lower: -116.3% for the first, -55.32% for the second.

First: Cc1cc(C)cc(N2CCN(C(=O)C3CN(C)C(=O)N3)CC2=O)c1 (stereo not drawn)
Second: Cc1ccc(Cl)c(C)c1NC(=O)N1CCCN(Cc2ccccn2)CC1
The “Percent Effect” value of the first is lower: -59% for the first, -12.1% for the second.

Going from `CC1(NC(=O)Cc2csc(-c3cccc(Cl)c3)n2)CCS(=O)(=O)C1` (stereo not drawn) to `Cc1nc(CN2CCCC2c2ccsc2)nc2ccccc12` (stereo not drawn), the “Percent Effect” value rises from -114.6% to 24.09%.

First: Cc1nc(C(=O)N(C)CC2CC2)nn1-c1ccccc1C(C)C
Second: CC(C)c1nccn1CC1CCCN1Cc1nc2ccccc2n1C (stereo not drawn)
The “Percent Effect” value of the first is lower: -82.1% for the first, 20.35% for the second.

First: Cc1cccc(C(C(=O)N2CC(Oc3ccccc3F)C2)N(C)C)c1 (stereo not drawn)
Second: CN(C)C(C(=O)N1CC(Oc2ccccc2F)C1)c1ccc(F)cc1 (stereo not drawn)
The “Percent Effect” value of the first is lower: -1.988% for the first, 62.88% for the second.

First: Cc1nn(C)cc1-c1cc(C(F)(F)F)nc(NC2CCN(C)CC2)n1
Second: Cc1nc2ccccc2nc1CN1CCCC1c1c(C)nn(C)c1C (stereo not drawn)
The “Percent Effect” value of the first is lower: -72.67% for the first, 56.82% for the second.

First: Cc1nc(CN2CCCCC2Cn2cncn2)nc2ccccc12 (stereo not drawn)
Second: Cc1nc(CN2CCCCC2Cn2cccn2)nc2ccccc12 (stereo not drawn)
The “Percent Effect” value of the first is lower: -55.02% for the first, 70.28% for the second.

Compared with `Cc1nn(C)c(C)c1C1CCCN1CCCc1nc2ccccc2o1` (stereo not drawn), `Cc1nc(C)n(CC2CCCN2Cc2nc(N)c3ccccc3n2)n1` (stereo not drawn) is lower in “Percent Effect” value: 18.49% for the first, -104.3% for the second.

Compared with `Cc1nc(CN2CCCC2Cn2cccn2)nc2ccccc12` (stereo not drawn), `c1cnn(CC2CCCN2Cc2noc(C3CC3)n2)c1` (stereo not drawn) is lower in “Percent Effect” value: 55.28% for the first, -115.2% for the second.

For `CCSc1nnc([C@@H](N)CC(C)C)o1.Cl`, the “Percent Effect” value was -105.7%.
